Conditions in all cases: Compound concentration 20.0 uM
Assay [1] deals with Tyrosine-protein kinase ABL1 (Homo sapiens) (UniProt P00519).
Assay [2] deals with Bromodomain-containing protein 4 (Homo sapiens) (UniProt O60885).
In assay [3] the target is Cyclin-dependent kinase 2 (Homo sapiens) (UniProt P24941).
Assay [4] addresses Casein kinase I isoform delta (Homo sapiens) (UniProt P48730).
In assay [5] the target is Glycogen synthase kinase-3 beta (Homo sapiens) (UniProt P49841).
The target in assay [6] is Mitogen-activated protein kinase 1 (Homo sapiens) (UniProt P28482).
Mitogen-activated protein kinase 1 (Homo sapiens), sequence (P28482 whole entry): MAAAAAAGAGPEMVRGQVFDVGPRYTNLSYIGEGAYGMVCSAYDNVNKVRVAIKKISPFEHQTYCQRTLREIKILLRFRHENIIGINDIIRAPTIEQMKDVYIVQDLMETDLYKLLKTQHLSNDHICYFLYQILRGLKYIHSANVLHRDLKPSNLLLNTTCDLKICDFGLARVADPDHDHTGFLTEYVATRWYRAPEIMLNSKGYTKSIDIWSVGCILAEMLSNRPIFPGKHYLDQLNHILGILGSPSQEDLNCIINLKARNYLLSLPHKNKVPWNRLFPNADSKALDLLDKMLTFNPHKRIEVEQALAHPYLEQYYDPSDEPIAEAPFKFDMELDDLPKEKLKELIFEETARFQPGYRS
The target in assay [7] is T1, Aurora kinase A (Homo sapiens) (UniProt O14965).
T1 sequence (whole entry): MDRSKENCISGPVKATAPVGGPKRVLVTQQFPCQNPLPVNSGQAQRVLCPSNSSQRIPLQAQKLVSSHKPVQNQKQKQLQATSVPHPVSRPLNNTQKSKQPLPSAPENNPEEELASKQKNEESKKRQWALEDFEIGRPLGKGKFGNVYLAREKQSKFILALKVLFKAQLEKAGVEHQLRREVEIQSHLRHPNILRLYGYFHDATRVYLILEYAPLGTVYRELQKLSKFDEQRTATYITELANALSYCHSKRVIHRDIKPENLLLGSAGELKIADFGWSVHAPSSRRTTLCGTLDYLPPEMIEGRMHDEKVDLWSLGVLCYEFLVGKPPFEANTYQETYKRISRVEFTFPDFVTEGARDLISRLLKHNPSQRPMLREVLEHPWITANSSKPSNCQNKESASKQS

For assay [8], the target named is T2, Transcription intermediary factor 1-alpha (Homo sapiens) (UniProt O15164).
T2 sequence (whole entry): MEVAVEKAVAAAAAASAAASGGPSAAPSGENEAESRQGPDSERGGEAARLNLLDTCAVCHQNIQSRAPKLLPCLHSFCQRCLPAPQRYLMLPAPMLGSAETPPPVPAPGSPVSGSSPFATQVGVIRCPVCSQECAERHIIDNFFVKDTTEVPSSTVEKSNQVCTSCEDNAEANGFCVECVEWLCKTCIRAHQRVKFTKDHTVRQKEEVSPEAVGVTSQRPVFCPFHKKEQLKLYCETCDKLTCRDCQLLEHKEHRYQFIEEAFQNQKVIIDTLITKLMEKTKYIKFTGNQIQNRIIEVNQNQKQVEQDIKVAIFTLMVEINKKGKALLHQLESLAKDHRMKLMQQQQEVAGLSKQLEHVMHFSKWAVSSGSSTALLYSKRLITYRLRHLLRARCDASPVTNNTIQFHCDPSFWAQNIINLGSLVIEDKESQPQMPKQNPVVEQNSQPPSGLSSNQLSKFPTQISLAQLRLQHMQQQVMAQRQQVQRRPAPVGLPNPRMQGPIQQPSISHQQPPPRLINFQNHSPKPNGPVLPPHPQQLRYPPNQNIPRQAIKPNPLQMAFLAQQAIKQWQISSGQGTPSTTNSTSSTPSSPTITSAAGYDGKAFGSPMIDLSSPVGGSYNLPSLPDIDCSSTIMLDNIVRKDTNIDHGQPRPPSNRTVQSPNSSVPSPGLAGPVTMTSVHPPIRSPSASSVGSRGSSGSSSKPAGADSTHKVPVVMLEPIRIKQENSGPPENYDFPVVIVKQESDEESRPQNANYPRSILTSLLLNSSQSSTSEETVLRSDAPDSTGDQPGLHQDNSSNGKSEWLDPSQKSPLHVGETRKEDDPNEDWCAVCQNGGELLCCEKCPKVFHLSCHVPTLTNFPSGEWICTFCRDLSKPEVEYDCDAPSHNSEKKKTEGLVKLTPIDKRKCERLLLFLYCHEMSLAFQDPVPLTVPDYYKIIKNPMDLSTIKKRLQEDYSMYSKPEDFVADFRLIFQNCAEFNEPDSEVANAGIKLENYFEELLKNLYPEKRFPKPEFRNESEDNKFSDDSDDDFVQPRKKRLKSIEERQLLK

Glycogen synthase kinase-3 beta (Homo sapiens), sequence (P49841 whole entry, looked up): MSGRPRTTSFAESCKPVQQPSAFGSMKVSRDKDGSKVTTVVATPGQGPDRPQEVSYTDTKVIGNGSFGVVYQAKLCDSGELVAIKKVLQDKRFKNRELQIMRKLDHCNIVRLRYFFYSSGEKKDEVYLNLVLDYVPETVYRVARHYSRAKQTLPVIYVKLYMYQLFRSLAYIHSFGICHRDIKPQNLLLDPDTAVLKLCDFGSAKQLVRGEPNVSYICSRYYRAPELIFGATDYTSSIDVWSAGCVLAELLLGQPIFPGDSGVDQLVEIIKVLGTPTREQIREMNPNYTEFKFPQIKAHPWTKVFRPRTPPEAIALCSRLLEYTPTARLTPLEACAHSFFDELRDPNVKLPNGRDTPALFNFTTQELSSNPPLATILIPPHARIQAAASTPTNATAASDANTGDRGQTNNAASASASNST
Tyrosine-protein kinase ABL1 (Homo sapiens), sequence (P00519 whole entry): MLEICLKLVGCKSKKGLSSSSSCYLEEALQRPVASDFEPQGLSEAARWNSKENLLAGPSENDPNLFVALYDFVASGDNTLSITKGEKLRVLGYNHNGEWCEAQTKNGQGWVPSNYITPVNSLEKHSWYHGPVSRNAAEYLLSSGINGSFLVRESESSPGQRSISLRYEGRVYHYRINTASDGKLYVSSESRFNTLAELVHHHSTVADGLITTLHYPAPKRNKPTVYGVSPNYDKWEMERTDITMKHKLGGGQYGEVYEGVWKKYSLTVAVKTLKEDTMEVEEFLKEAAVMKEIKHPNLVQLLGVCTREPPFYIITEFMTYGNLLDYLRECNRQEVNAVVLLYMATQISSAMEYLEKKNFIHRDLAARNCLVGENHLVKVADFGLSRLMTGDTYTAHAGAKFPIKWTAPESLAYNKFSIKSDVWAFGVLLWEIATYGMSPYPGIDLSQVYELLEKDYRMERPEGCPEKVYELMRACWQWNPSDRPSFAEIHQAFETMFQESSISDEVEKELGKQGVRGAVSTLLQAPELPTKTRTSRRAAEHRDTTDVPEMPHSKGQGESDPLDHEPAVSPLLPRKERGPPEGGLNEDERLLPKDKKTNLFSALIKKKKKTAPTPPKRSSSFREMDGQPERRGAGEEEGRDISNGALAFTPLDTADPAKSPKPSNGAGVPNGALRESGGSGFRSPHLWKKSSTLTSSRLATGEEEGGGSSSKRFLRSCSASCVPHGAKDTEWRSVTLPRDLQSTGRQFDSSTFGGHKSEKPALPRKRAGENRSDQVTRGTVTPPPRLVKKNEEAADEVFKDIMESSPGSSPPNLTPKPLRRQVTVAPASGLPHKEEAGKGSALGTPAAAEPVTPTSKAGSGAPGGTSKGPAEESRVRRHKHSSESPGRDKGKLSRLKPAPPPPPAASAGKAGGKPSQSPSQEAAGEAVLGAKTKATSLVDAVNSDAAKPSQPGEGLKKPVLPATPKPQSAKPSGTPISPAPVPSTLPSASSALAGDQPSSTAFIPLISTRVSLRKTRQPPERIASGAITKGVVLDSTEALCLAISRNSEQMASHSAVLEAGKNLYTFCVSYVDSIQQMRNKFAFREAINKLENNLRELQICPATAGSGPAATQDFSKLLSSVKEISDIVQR
Casein kinase I isoform delta (Homo sapiens), sequence (P48730 whole entry, looked up, canonical isoform): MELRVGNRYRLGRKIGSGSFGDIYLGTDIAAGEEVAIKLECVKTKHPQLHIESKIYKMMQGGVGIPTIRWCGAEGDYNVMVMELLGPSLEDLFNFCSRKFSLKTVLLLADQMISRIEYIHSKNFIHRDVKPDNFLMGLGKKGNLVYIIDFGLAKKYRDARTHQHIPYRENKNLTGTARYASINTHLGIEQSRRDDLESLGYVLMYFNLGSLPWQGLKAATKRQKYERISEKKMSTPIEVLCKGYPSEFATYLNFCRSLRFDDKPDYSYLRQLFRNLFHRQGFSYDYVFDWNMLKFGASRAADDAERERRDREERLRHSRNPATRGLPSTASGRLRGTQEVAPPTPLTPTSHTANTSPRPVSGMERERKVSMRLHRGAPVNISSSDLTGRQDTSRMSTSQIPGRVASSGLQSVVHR

Consider `CCCCCCCCCCCCCC(=S)NCCCC[C@H](NC(=O)OCc1ccccc1)C(=O)Nc1ccccc1`, for which the ΔTm amounted to 0.75 °C in assay [1]; 2.49 °C in assay [2]; 1.43 °C in assay [3]; 0.13 °C in assay [4]; 0.6 °C in assay [5]; 0.45 °C in assay [6]. In addition, the values for the ΔTm in assay [7] and in assay [8] were -2.19 °C and 1.92 °C, respectively.

`Cc1ncsc1-c1ccc(CNC(=O)[C@@H]2C[C@@H](O)CN2C(=O)[C@@H](NC(=O)COCCOCCOc2ccc(-c3ccc4ncnc(Nc5ccc(OCc6cccc(F)c6)c(Cl)c5)c4c3)cc2)C(C)(C)C)cc1`: the ΔTm is 2.92 °C in assay [1]; 5.48 °C in assay [2]; 5.97 °C in assay [3]; -3.34 °C in assay [4]; 9.57 °C in assay [5]; -2.89 °C in assay [6]. For the same molecule, the figures for the ΔTm in assay [7] and in assay [8] were 7.09 °C and 10.8 °C, respectively.

For `CCCCOc1c(OC)cc(C(=O)NCC2(N(C)C)CCOCC2)cc1OC`, the ΔTm in assay [1] was 0.07 °C; in assay [2], 0.11 °C; in assay [3], 0.02 °C; in assay [4], -0.36 °C; in assay [5] it was -1.71 °C; in assay [6], 0.03 °C. Moreover, the shift in melting temperature (ΔTm) was -2.39 °C in assay [7] and -0.41 °C in assay [8].

As for `O=c1[nH]ccc2cc(F)c(NS(=O)(=O)c3ccc(N4CC[C@@H](O)C4)s3)cc12`, the ΔTm in assay [1] was 0.78 °C; in assay [2] it was -1.78 °C; in assay [3], 0.35 °C; in assay [4], 0.39 °C; in assay [5], -0.79 °C; in assay [6], 0.11 °C. Further, the results for the ΔTm in assay [7] and in assay [8] were -0.16 °C and -0.69 °C, respectively.

On to `CCC1CCCCN1C(=O)n1ncc(C(O)(c2ccccc2)c2ccccc2)n1` (stereo not drawn), for which the shift in melting temperature (ΔTm) was -3.62 °C in assay [1]; -3.03 °C in assay [2]; -0.45 °C in assay [3]; 0.07 °C in assay [4]; -6.94 °C in assay [5]; 0.16 °C in assay [6]. For the same molecule, the values for the shift in melting temperature (ΔTm) in assay [7] and in assay [8] were -2.31 °C and -1 °C, respectively.

As for `Cc1nc(-c2cnn(C)c2-c2ccc(C(F)(F)F)cn2)c2c(N3CCC3)ncnn12`, the ΔTm in assay [1] was 0.74 °C; in assay [2] it was -3.11 °C; in assay [3] it was 0.08 °C; in assay [4], -0.17 °C; in assay [5], -0.34 °C; in assay [6] it was 0.1 °C. Further, the ΔTm in assay [7] is -2.46 °C; in assay [8], 0.34 °C.

For the molecule `Cn1c(NCCN(CCO)CCCc2ccc([N+](=O)[O-])cc2)cc(=O)n(C)c1=O`, the ΔTm was -0.01 °C in assay [1]; 0.07 °C in assay [2]; 0.08 °C in assay [3]; -0.29 °C in assay [4]; -0.66 °C in assay [5]; 0.09 °C in assay [6]. The results for the ΔTm in assay [7] and in assay [8] were -1.33 °C and 0.26 °C, respectively.

For the molecule `CNc1nccc(CN(CC2CCNCC2)S(=O)(=O)c2ccc(S(=O)(=O)N(Cc3ccc(Cl)cc3)C3CCCC3)cc2)n1`, the ΔTm in assay [1] was 0.85 °C; in assay [2], -3.15 °C; in assay [3] it was 0.06 °C; in assay [4], 0.31 °C; in assay [5], 0.43 °C; in assay [6], 0.57 °C. Besides, the ΔTm in assay [7] was -2.49 °C; in assay [8], -0.52 °C.

As for `Cc1ncsc1-c1ccc(CNC(=O)[C@@H]2C[C@@H](O)CN2C(=O)[C@@H](NC(=O)COCCOCCOCCNC(=O)C[C@@H]2N=C(c3ccc(Cl)cc3)c3c(sc(C)c3C)-n3c(C)nnc32)C(C)(C)C)cc1`, the ΔTm in assay [1] is 0.3 °C; in assay [2], 10 °C; in assay [3], -1.76 °C; in assay [4], 0.94 °C; in assay [5], 0 °C; in assay [6], 0 °C. Further, the ΔTm in assay [7] and in assay [8] was 0 °C in each case.

Regarding `Cc1ccsc1C(=CCCN1CCC[C@@H](C(=O)O)C1)c1sccc1C`, the ΔTm was 0.26 °C in assay [1]; 0.65 °C in assay [2]; 0.86 °C in assay [3]; -0.21 °C in assay [4]; -0.18 °C in assay [5]; 0.16 °C in assay [6]. Moreover, the thermal shift (ΔTm) in assay [7] was -1.21 °C; in assay [8], 0.76 °C.

For the molecule `O=C(NO)c1cnc(NC2(c3ccccc3)CC2)nc1`, the ΔTm was -0.47 °C in assay [1]; -1.48 °C in assay [2]; 0.47 °C in assay [3]; 0.23 °C in assay [4]; -0.05 °C in assay [5]; -0.3 °C in assay [6]. Further, the ΔTm was -0.41 °C in assay [7] and -1.75 °C in assay [8].

As to `CC(C)N(C(=O)c1cc(F)ccc1Oc1cncnc1N1CC2(CCN(C[C@H]3CC[C@H](NS(C)(=O)=O)CC3)CC2)C1)C(C)C`, the ΔTm in assay [1] was 0.57 °C; in assay [2] it was -1.5 °C; in assay [3] it was 0.13 °C; in assay [4], -0.36 °C; in assay [5], -0.7 °C; in assay [6], 0.13 °C. In addition, the shift in melting temperature (ΔTm) was -2.37 °C in assay [7] and 0.16 °C in assay [8].

As to `c1ccc(Cn2c(-c3ccc(OC[C@H](C4CCNCC4)n4c(-c5ccccc5)nc5ccccc54)cc3)nc3ccccc32)cc1`, the ΔTm is -1.84 °C in assay [1]; -6.29 °C in assay [2]; -1.5 °C in assay [3]; -0.34 °C in assay [4]; -3.92 °C in assay [5]; 0 °C in assay [6]. The ΔTm is 0 °C in assay [7] and -1.18 °C in assay [8].

With `COc1ccc(-c2c(-c3ccc(C#N)c(F)c3)nc(N3CCC(N)CC3)n(C)c2=O)cc1F`, the ΔTm in assay [1] is 0.65 °C; in assay [2] it was -3.53 °C; in assay [3] it was 0 °C; in assay [4], 0 °C; in assay [5], -0.33 °C; in assay [6] it was 0.2 °C. Moreover, the shift in melting temperature (ΔTm) in assay [7] is -2.24 °C; in assay [8], -0.36 °C.

For the molecule `C/C=C1\NC(=O)[C@H]2CSSCC/C=C/[C@H](CC(=O)N[C@H](C(C)C)C(=O)N2)OC(=O)[C@H](C(C)C)NC1=O`, the ΔTm is -1.22 °C in assay [1]; -2.72 °C in assay [2]; -0.96 °C in assay [3]; -0.77 °C in assay [4]; -0.05 °C in assay [5]; -6.13 °C in assay [6]. Besides, the ΔTm in assay [7] was -0.48 °C; in assay [8] it was 0.22 °C.

Regarding `O=C(NCCCc1ccccc1)c1cccc(-c2cc(O)c3ncccc3c2)c1`, the thermal shift (ΔTm) in assay [1] is 0.62 °C; in assay [2], -0.53 °C; in assay [3] it was 0.91 °C; in assay [4], 0.06 °C; in assay [5], 0.84 °C; in assay [6], 0.32 °C. For the same molecule, the values for the ΔTm in assay [7] and in assay [8] were -0.61 °C and 0.72 °C, respectively.

On to `CNc1cc(-c2cccc(Cl)c2Cl)nc(N)n1`, for which the ΔTm is 0.38 °C in assay [1]; -2.61 °C in assay [2]; 0.11 °C in assay [3]; -0.27 °C in assay [4]; -0.04 °C in assay [5]; 0.22 °C in assay [6]. The ΔTm in assay [7] is -2.02 °C; in assay [8], 0.28 °C.

`C[C@@H]1CN(c2nccc(Nc3ccc4c(c3)n(CCC(C)(C)O)c(=O)n4C)n2)C[C@H](C)C1(F)F`: the ΔTm is 1.46 °C in assay [1]; -1.76 °C in assay [2]; 3.21 °C in assay [3]; -0.23 °C in assay [4]; -0.32 °C in assay [5]; -7.23 °C in assay [6]. Besides, the ΔTm in assay [7] is -2.03 °C; in assay [8], -1.14 °C.

For the molecule `COc1cc([C@@H]2Oc3c(O)cc([C@H]4Oc5cc(O)cc(O)c5C(=O)[C@@H]4O)cc3[C@H]2CO)ccc1O`, the ΔTm in assay [1] is 0.61 °C; in assay [2], -1.83 °C; in assay [3] it was 0.16 °C; in assay [4], 0.36 °C; in assay [5] it was 3.53 °C; in assay [6], 0.13 °C. Further, the ΔTm was -1.74 °C in assay [7] and 1.87 °C in assay [8].

Regarding `CC(C)(O)c1ccc(-c2nc3c(F)cc(F)cc3c(=O)[nH]2)cc1`, the ΔTm in assay [1] is 1.34 °C; in assay [2] it was -1.77 °C; in assay [3], -0.55 °C; in assay [4] it was 1.05 °C; in assay [5], -2.12 °C; in assay [6] it was -4.92 °C. Moreover, the ΔTm in assay [7] is -0.15 °C; in assay [8], -1.14 °C.

As to `O=C1Nc2ccccc2C2(CCN(CC(Cc3ccccc3)Nc3nc4ccc(F)cc4s3)CC2)N1` (stereo not drawn), the thermal shift (ΔTm) in assay [1] is 0.77 °C; in assay [2], -4.21 °C; in assay [3], -0.52 °C; in assay [4], -0.49 °C; in assay [5], -1.4 °C; in assay [6], -0.14 °C. The thermal shift (ΔTm) in assay [7] was -2.22 °C; in assay [8], 0.18 °C.

The record behind these values is ChEMBL document CHEMBL5724796, “Tm Shift (DSF) assay results for EUbOPEN Chemogenomics Library” (2024).
